Many of the other results were omitted from the sample, so hits are more common in it than they were.
FXIIa mix inh – human factor XIIa inhibitors, primary screen, biochemical, pooled compound mixtures, fluorogenic substrate; Coagulation factor XII (Homo sapiens), P00748; purified FXIIa; inhibition, % at 5 µM; hit rate 0.2% among 62,000; AID 684, 2007;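 further: 0% = enzyme without compound and 100% = no enzyme blank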
D1 mod – D1 CRE-luciferase signal change, two-sided – cell-based, HEK293 D1, dopamine EC30, D1 allosteric modulator project, primary screen. D(1A) dopamine receptor (Homo sapiens), P21728. dopamine EC30 potentiation; actives deviate in either direction. B-score at 10 µM. hit rate 5.9% among 58,000;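 active means luminescence count or its row- and column-corrected plate score outside the 99.7% band of the plate's sample wells, on either side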
Target sequence (P21728 whole entry, looked up): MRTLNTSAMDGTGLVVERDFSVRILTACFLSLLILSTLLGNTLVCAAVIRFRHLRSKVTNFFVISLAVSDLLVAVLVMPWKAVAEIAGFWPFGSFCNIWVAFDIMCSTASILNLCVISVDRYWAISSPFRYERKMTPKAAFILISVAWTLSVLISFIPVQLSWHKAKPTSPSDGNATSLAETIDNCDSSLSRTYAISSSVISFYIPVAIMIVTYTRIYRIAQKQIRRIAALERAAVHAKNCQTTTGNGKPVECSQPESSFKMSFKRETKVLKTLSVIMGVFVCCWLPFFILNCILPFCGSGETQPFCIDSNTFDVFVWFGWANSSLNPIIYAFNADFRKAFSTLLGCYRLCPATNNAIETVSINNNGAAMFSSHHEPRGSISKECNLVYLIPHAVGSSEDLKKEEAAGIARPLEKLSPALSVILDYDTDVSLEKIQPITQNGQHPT
FXIa inh mix – FXIa protease inhibitors in compound pools, primary screen, biochemical, 10-compound mixtures; purified FXIa, fluorogenic substrate, pooled mixtures; inhibition, % at 5 µM; hit rate 0.19% among 62,000; AID 680, 2007;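 further: each value is inhibition by a whole ten-compound pool holding the compound; 0% = enzyme with no mixture and 100% = wells lacking enzyme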
Calb biofilm kill – clotrimazole potentiators killing Candida biofilms, primary screen, with clotrimazole, Alamar Blue; hit rate 0.14% among 85,000; C. albicans biofilm + clotrimazole; inhibition, % at 6 µM;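 active means inhibition above 20%; inactive means inhibition below 20%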;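 further: preformed 24 hr biofilms exposed to compound for 48 hr; 0% = biofilm without compound and 100% = blank killed by clotrimazole plus chlorhexidine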
HePTP inhibitor – inhibitors of human HePTP phosphatase, primary screen, biochemical, absorbance, leukemia target; Tyrosine-protein phosphatase non-receptor type 7 (Homo sapiens), P35236; recombinant HePTP phosphatase activity, OD absorbance; inhibition, % at 20 µM; hit rate 0.64% among 110,000; AID 521, 2006; in the data active means inhibition above about 50%;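 further: plate controls were vehicle for no effect and reference inhibitor for full effect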
TNAP act DEA – human TNAP enzyme activators, primary screen, biochemical, luminescent, intermediate phosphate acceptor level; Alkaline phosphatase, tissue-nonspecific isozyme (Homo sapiens), P05186; purified TNAP, CDP-star luminescence, 100 mM DEA, 30 min; stronger effect = higher value; scale: 0 levamisole-inhibited, 1 vehicle-only enzyme; activation factor at 20 µM; 64,000 tested, under 10 active;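 active means activation factor of at least 2 at 20 µM, relative to controls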
The depositor's hits bear a star; / = not tested or not shown; ! = not confirmed by another sample. Unless noted, no stated cut-off is given here; in the data, active means inhibition above about 20% (passing the limit was not always enough); inactive means the rest.

SMILES	FXIIa mix inh	D1 mod	FXIa inh mix	Calb biofilm kill	HePTP inhibitor	TNAP act DEA
CCCSc1nc(NCc2ccco2)c2c3c(sc2n1)COC(C)(C)C3	/	/	/	1	/	/
COc1ccc(CCNC(=O)/C=C/c2ccc([N+](=O)[O-])cc2)cc1	/	/	/	/	75*	/
Cc1nnc(SCc2cn3ccsc3n2)n(N)c1=O	-1	-0.72	1	8	10	0.9
COc1ccccc1/C=C/C(=O)NC1CCCCC1	/	/	/	/	7	/
COC(=O)Cc1[nH]nc2c1C(c1cccc(OC)c1OC)C(C#N)=C(N)O2 (stereo unspecified)	2	0.007	8	-1	5	1
CCOC(=O)C1=C(O)/C(=C/c2ccc(C)cc2)SC1=Nc1ccc(C)cc1	/	/	/	/	54*	/
CCOC(=O)c1cc(-c2cccs2)nn1CCC#N	11	/	-2	8	-1	1
c1ccc(-c2nc(NCCCn3ccnc3)c3oc4ccccc4c3n2)cc1	/	/	/	7	/	/
COc1ccccc1C1=N/C(=C\c2ccc3c(c2)OCO3)C(=O)O1	/	/	/	/	-17	/
C=CCc1ccccc1OCC(CN1CCCCC1)OC(C)=O (stereo unspecified)	1	-4.5*	3	1	-6	0.9
COc1ccc(-c2cc(NCc3ccccn3)n3ncnc3n2)cc1	12	1.9	7	7	8	2*
CC(C)(C)c1ccc(C(=O)Nc2cnccn2)cc1	-5	-3.4*	0	4	2	0.8
COc1ccc(S(=O)(=O)N2CCC(C(N)=O)CC2)cc1	-12	0.62	31*	6	-13	1
COc1ccccc1/C=N/NC(=O)c1cc(-c2ccc(Cl)cc2)n[nH]1	/	/	/	/	-11	/
COc1ccc(CNc2nc3nc(C)c(Cl)c(C)n3n2)cc1OC	18	6.2*	5	10	2	0.9
O=C(NCCc1ccccc1)C1CCN(S(=O)(=O)c2cccnc2)CC1	-2	0.036	-12	22*	2	1
COC(=O)n1c(=O)oc2cc(S(=O)(=O)N3CCCCC3)ccc21	6	-6.8*	-2	-3	1	0.9
CC(C)C1=NN2C(=N)/C(=C/c3ccc(-c4cccc(C(=O)O)c4)o3)C(=O)N=C2S1	/	/	/	/	25	/
COc1cc(NC(=O)c2ccc3c(c2)C(=O)N(C2CCCCC2)C3=O)c(C(=O)O)cc1OC	/	/	/	/	103*	/
Nc1n[nH]c(-c2ccccc2)c1-c1ccccc1	11	1.2	10	7	-5	0.9
CCOc1ccc(C(=O)Nc2ccc(N3CCN(C)CC3)cc2)cc1Br	-13	-6.4*	-13	/	8	0.8
Clc1ccc(-n2ncnc2-c2cccc(Cl)c2)cc1	/	/	/	/	-6	/
Cc1cc(C(=O)Nc2cccc(C(=O)O)c2)oc1C	-3	-4.4*	6	1	7	0.9
CC1=C(C(=O)Nc2ccc(Br)cc2)C(c2ccccc2Br)NC(=O)N1 (stereo unspecified)	/	/	/	/	3	/
COc1ccc(NC(=O)C=C(C)C)cc1Cl	2	-3.8*	7	4	9	0.9
SMILES	FXIIa mix inh	D1 mod	FXIa inh mix	Calb biofilm kill	HePTP inhibitor	TNAP act DEA
COc1ccc(Br)cc1C(=O)Nc1ccc(-c2nc3cc(C)c(C)cc3o2)c(O)c1	/	/	/	/	3	/
CCc1c(C)sc(NC(=O)c2ccc(OC)cc2)c1C(N)=O	/	/	/	/	-9	/
O=[N+]([O-])c1ccccc1/C=N/N1CCN(Cc2ccc(Cl)cc2)CC1	/	/	/	/	0	/
O=C(/C=C/c1ccc(Cl)cc1)NCC1(c2ccccc2)CCOCC1	/	/	/	/	-10	/
CCC1(COC(NC(=O)c2cccnc2)(C(F)(F)F)C(F)(F)F)COC1	8	-7*	1	8	6	0.9
CCn1cc(C(=O)NCc2ccc(C)o2)c2cc(OC)c(OC)cc2c1=O	5	-6.3*	0	3	-8	0.9
O=C(NCCN1CCC(Cc2ccccc2)CC1)C1CCCN(S(=O)(=O)c2cnc[nH]2)C1 (stereo unspecified)	8	0.2	-6	4	-2	1
CCN(CC)c1ccc(C2Nc3cccc4cccc(c34)N2)c(O)c1	/	/	/	9	7	0.9
Cc1noc(C)c1CSc1nnc2n(-c3ccccc3)c(=O)c3ccccc3n12	1	-0.58	8	6	13	0.9
O=S1(=O)C=C(Sc2nnc(-c3ccccc3)o2)c2ccccc21	6	-2.9*	5	4	5	0.9
CCCCOC(=O)n1c(SCC(=O)N(C)C)nc2ccccc21	3	-7.3*	7	5	4	0.9
